This note sets out measurements from PubChem BioAssay (NCATS).

Where “and” joins values, the source holds several entries; their conditions need not be identical. Equal values may be shown once. Inconclusive results are not listed. Some structures have more than one record in an assay (separate samples or runs), and their calls can disagree. Calls of active or inactive are those of the source. Unless noted, calls follow the shape of the dose curve; as a rule, active = well fitted curve in the direction sought with a large enough effect in the repeat runs; inconclusive = weak or mixed curves; inactive = no such curve, though single readings can be large; an effect the other way counts as inactive or inconclusive.

Test [1] in a line: A High-Content qHTS Against Drug Library for the Identification of Small Molecules that Inhibit DYT1 Early Onset Primary Dystonia-Associated Cell Pathology (AID 1645839; calls by dose curve; also: series mostly up to about 46 µM). In a few lines: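 Flp-In T-REx 293 cells with tetracycline-inducible EGFP-delE hTOR1A (WT EGFP-hTOR1A as reference), 800 cells/well; compound added with tetracycline, 48 h at 37 C. Fixed, permeabilized cells imaged; %pathology (punctate TorsinA) primary, cell count counterscreen.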
Background: In qHTS, concentration-response curves come from the screen itself.

Test [2] deals with Cytochrome P450 2C9 (Homo sapiens) (UniProt P11712). Description: Cytochrome P450 family 2 subfamily C member 9 (CYP2C9) small molecule antagonists: luciferase biochemical (cell-free) qHTS assay (AID 1645842). Also: nearly all actives have a fitted effect of over 55% in size. Also: potency is read from the fitted curve at half-maximal effect. In a few lines:
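Luminescence, after 20 min with luciferin detection reagent, reflected CYP2C9 turnover during a 1 h NADPH-driven reaction at 37C. Enzyme-substrate mix contained 0.4% bovine serum albumin and was preincubated with compound 10 min at room temperature.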

Test [3] in a line: Primary qHTS for inhibitors of nuclear receptor binding SET domain protein 2 (NSD2) in an isogenic RCH-ACV NSD2 p.E1099K mutant (9B) (AID 1645876; active = well fitted curve in the direction sought with a large enough effect; an effect the other way counts as inactive or inconclusive; also: nearly all actives have a fitted effect of over 70% in size; also: potency is read from the fitted curve at half-maximal effect).
The target in test [4] is N-terminal Xaa-Pro-Lys N-methyltransferase 1 (Homo sapiens) (UniProt Q9BV86). Put plainly: Confirmatory qHTS for Inhibitors of N-terminal methyltransferase 1 (NTMT1): MTaseGlo Assay (AID 1645874; active = well fitted curve in the direction sought with a large enough effect; an effect the other way counts as inactive or inconclusive;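 also: luminescence from SAH made as NTMT1 methylates SPKRIA peptide using SAM; series mostly up to about 100 µM; nearly all actives have a fitted effect of over 65% in size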). In a few lines:
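Preincubation of NTMT1 (125 nM) plus SAM (100 uM) with test compounds lasted 15 min; methylation of 1 uM SPKRIA then proceeded 30 min in the dark at room temperature. Luciferase signal reported SAH produced.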

Test [5] deals with Cytochrome P450 2D6 (Homo sapiens) (UniProt P10635). Put plainly: Cytochrome P450 family 2 subfamily D member 6 (CYP2D6) small molecule antagonists: luciferase biochemical (cell-free) qHTS assay (AID 1645840). Also: nearly all actives have a fitted effect of over 55% in size. Also: potency is read from the fitted curve at half-maximal effect. In a few lines: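 P450-Glo luminescent screen: recombinant CYP2D6 enzyme–proluciferin substrate mix preincubated with compound 10 min at room temperature, then NADPH regeneration added for 1 h at room temperature. Detection reagent added for 20 min; luciferin light read as relative luminescence units.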

Test [6] has as its target Papain (Carica papaya) (UniProt P00784). Description: Primary qHTS assay for inhibitors of the protease papain (AID 1645873; active = well fitted curve in the direction sought with a large enough effect; an effect the other way counts as inactive or inconclusive;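 also: papain turnover of Z-FR-AMC read as the AMC fluorescence gain over 10 min; series mostly up to about 50 µM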).

Sequence of Cytochrome P450 2D6 (Homo sapiens) (P10635 whole entry, looked up): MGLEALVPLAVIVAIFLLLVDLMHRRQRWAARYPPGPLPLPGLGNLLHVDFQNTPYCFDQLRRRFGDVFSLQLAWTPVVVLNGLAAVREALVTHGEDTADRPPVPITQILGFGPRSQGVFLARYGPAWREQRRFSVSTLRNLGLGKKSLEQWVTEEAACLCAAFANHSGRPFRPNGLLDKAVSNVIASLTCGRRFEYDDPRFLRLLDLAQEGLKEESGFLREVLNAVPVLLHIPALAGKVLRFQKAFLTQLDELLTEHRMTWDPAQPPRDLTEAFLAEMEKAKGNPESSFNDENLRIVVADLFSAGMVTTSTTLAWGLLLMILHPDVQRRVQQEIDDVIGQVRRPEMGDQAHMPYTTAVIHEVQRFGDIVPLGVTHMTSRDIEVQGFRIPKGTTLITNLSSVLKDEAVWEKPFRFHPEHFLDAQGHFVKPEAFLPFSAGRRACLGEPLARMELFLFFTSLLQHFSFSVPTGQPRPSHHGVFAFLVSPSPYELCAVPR
Sequence of Cytochrome P450 2C9 (Homo sapiens) (P11712 whole entry, looked up): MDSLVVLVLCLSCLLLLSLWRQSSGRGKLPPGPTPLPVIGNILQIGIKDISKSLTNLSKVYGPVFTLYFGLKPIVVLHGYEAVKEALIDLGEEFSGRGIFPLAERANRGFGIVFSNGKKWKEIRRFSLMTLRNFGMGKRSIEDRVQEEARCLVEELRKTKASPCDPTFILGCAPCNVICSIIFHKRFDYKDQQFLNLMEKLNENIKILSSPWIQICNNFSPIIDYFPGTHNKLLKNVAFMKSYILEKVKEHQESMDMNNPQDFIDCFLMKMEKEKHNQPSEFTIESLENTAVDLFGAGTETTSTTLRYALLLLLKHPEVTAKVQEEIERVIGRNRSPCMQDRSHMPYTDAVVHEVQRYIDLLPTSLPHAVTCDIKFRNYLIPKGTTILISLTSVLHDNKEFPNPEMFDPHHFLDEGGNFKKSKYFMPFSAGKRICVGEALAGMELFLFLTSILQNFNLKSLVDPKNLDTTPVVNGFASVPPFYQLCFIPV
Sequence of Papain (Carica papaya) (P00784 whole entry, looked up): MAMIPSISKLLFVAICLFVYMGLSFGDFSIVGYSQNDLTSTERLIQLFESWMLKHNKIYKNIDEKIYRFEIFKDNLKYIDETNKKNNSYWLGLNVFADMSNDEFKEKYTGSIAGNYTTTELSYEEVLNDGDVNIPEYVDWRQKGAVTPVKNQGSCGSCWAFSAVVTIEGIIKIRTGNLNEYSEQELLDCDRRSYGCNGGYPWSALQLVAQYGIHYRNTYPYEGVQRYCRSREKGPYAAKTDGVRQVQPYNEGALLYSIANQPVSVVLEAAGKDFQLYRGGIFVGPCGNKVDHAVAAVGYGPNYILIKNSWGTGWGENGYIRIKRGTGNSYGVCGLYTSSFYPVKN
Sequence of N-terminal Xaa-Pro-Lys N-methyltransferase 1 (Homo sapiens) (Q9BV86 whole entry, looked up): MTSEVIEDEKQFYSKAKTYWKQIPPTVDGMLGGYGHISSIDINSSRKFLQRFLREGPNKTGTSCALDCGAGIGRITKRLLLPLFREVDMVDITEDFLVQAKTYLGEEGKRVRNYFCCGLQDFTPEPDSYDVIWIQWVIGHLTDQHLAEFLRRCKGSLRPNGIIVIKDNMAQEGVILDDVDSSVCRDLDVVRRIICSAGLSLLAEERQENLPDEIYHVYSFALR

Take `C/C(=N/NC(=O)c1ccncc1)C(=O)O`: the Potency result in test [1], in test [2] and in test [3] was “inactive” in each case.

Consider `CCOC(=O)Oc1ccc(CCNC(=O)[C@H](CCSC)NC(C)=O)cc1OC(=O)OCC`, for which the Potency entry in test [1] and in test [3] was “inactive” each time.

Take `CSCC[C@H](NC(=O)[C@H](Cc1c[nH]c2ccccc12)NC(=O)CCNC(=O)OC(C)(C)C)C(=O)N[C@@H](CC(=O)O)C(=O)N[C@@H](Cc1ccccc1)C(N)=O`: the Potency result in test [1], in test [2] and in test [3] was “inactive” in each case.

As for `COc1ccccc1N1CCN(CC(O)COc2cc(OC)c(OC)c(OC)c2)CC1` (stereo unspecified), the Potency result in test [1], in test [2] and in test [3] was “inactive” each time.

In the case of `Nc1c(NC/C=C\COc2cc(CN3CCCCC3)ccn2)c(=O)c1=O`, the Potency entry in test [1], in test [2] and in test [3] was “inactive” in each case.

Take `CCN1C(=O)c2ccccc2C1Nc1ccc(OCCN2CCCCC2)cc1` (stereo unspecified): the Potency result in test [1], in test [2] and in test [3] was “inactive” each time.

On to `CN1CCCN=C1/C=C/c1cccs1`, for which the Potency entry in test [1], in test [4] and in test [3] was “inactive” in each case.

As to `CC(CC1c2ccccc2CCc2ccccc21)CN(C)C` (stereo unspecified), in test [5], the Potency is 0.246 µM (active). Further, the Potency entry in test [2] was “inactive”.

For the compound `O=[N+]([O-])c1cncn1CCN1CCOCC1`, the Potency entry in test [5], in test [2] and in test [3] was “inactive” each time.

As for `c1ccc2c(c1)CCc1ccccc1N2`, the Potency entry in test [3] is “inactive”.

`CC(COc1ccccc1)NN` (stereo unspecified): the Potency in test [5] is 16.9 µM (active); in test [2] it was 23.9 µM (active). The Potency result in test [3] is “inactive”.

In the case of `O=C1NC2CCCCN2C12CCN(CCCN1c3ccccc3CCc3ccc(Cl)cc31)CC2` (stereo unspecified), the Potency is 2.45 µM (active) in test [5] and 18.3 µM (active) in test [3].

For `O=C1Cc2cc(Cl)ccc2N1`, in test [2], the Potency was 11 µM (active). Besides, the Potency result in test [3] was “inactive”.

With `Cc1ccc(/C=N/n2c(-c3ccccc3)csc2=S)cc1`, the Potency in test [2] is 4.36 µM (active). Besides, the Potency entry in test [3] was “inactive”.

As to `Cc1ccc(CCn2c3c(c4cc(Cl)ccc42)CN(C)CC3)cn1`, in test [5], the Potency was 2.19 µM (active). For the same compound, the Potency entry in test [2] was “inactive”.

`CCCN(CCC)C(=O)C(CCC(=O)OCCCN1CCN(CCOC(=O)Cc2c(C)n(C(=O)c3ccc(Cl)cc3)c3ccc(OC)cc23)CC1)NC(=O)c1ccccc1` (stereo unspecified): the Potency is 7.76 µM (active) in test [5] and 3.47 µM (active) in test [2].

As to `CCCOc1ccc2c(c1)CC[C@@H]1[C@@H]2CC[C@]2(C)C(OC)CC[C@@H]12` (stereo partly specified), the figures for the Potency in test [5] and in test [2] were 15.5 µM (active) and 19.5 µM (active), respectively. For the same compound, in test [3], the Potency result is “inactive”.

Regarding `CSc1ccc(/C=C2/C(C)=C(CC(=O)O)c3cc(F)ccc32)cc1`, the Potency entry in test [2] and in test [3] was “inactive” in each case.

For the compound `COC(=O)C1=CO[C@@H](O)[C@@H]2C(CO)=CC[C@H]12`, the compound was called inactive in test [6].

`CC(=O)c1ccc(O)c(C(N)=O)c1`: the Potency entry in test [5], in test [2] and in test [3] was “inactive” each time.

In the case of `Nc1nc(=O)n([C@@H]2O[C@H](CO)[C@@H](O)[C@@H]2F)cc1I`, the Potency result in test [5] and in test [2] was “inactive” each time. Moreover, the Potency in test [3] was 1.68 µM (active).

As for `Nc1cc(C(F)(F)F)ccc1S`, the Potency is 15.5 µM (active) in test [5], 1.38 µM (active) in test [2] and 9.44 µM (active) in test [3]. For the same compound, in test [4], the Potency result is “inactive”.

For `CCCCCCOC(=O)NC(=N)c1ccc(NCc2nc3cc(C(=O)N(CCC(=O)OCC)c4ccccn4)ccc3n2C)cc1`, the Potency was 1.38 µM (active) in test [2] and 18.6 µM (active) in test [3].

Consider `COc1cc(C=O)ccc1O`, for which the Potency result in test [5], in test [2] and in test [3] was “inactive” in each case.

Regarding `O=C(O)C(=O)Nc1cccc(-c2nn[nH]n2)c1`, the Potency result in test [5], in test [2] and in test [3] was “inactive” each time.

In the case of `CN(C)CCOC1=Cc2ccccc2Sc2ccc(Cl)cc21`, in test [5], the Potency was 1.1 µM (active). Also, the Potency entry in test [2] was “inactive”.

`C[C@@H](C1=C(CCN(C)C)Cc2ccccc21)c1ccccn1`: the Potency entry in test [2] and in test [3] was “inactive” each time.

As to `Cc1ccc(O)cc1`, the Potency entry in test [3] is “inactive”.

Consider `CN(C)c1cc2c(Nc3ccc4c(cnn4Cc4ccccc4)c3)ncnc2cn1`, for which, in test [6], the outcome was inactive. In addition, the Potency in test [3] is 23 µM (active).

As for `c1ccc2occc2c1`, the Potency entry in test [2] is “inactive”.

On to `COc1ccccc1OCC1CNC(=O)O1` (stereo unspecified), for which the Potency entry in test [5], in test [2] and in test [3] was “inactive” each time.

On to `CO/N=C(/C(=O)N[C@@H]1C(=O)N2C(C(=O)[O-])=C(C[n+]3ccn4ncccc43)CS[C@H]12)c1nsc(N)n1`, for which the Potency entry in test [5] and in test [2] was “inactive” throughout.

On to `COC(=O)CCCCC(CCSS/C(CCO)=C(\C)N(C=O)Cc1cnc(C)nc1N)SC(C)=O` (stereo unspecified), for which the Potency entry in test [2] and in test [3] was “inactive” in each case.

Take `Cn1cc(S(C)=O)c(=O)c2ccc(F)cc21` (stereo unspecified): the Potency entry in test [5], in test [2] and in test [3] was “inactive” throughout.

As to `O=C1Nc2ccccc2C1(c1ccc(O)cc1)c1ccc(O)cc1`, the Potency is 19.5 µM (active) in test [5], 4.36 µM (active) in test [2] and 21.1 µM (active) in test [3].

`CCN(CC)CCOc1ccc(/C(=C(\Cl)c2ccccc2)c2ccccc2)cc1`: the Potency is 1.38 µM (active) in test [5]; 15 µM (active) and 8.33 µM (active) in test [3].

With `N#CSCC(=O)O`, the Potency result in test [5] and in test [2] was “inactive” in each case.

On to `O=P(O)(O)OCC(O)CO` (stereo unspecified), for which the Potency entry in test [5], in test [2] and in test [3] was “inactive” in each case.

On to `O=C(Nc1ccc(Cl)cc1)Nc1ccc(Cl)c(C(F)(F)F)c1`, for which the Potency is 13.8 µM (active) in test [5], 11 µM (active) in test [2] and 4.22 µM (active) in test [3].

Regarding `COC(=O)C1=C(C)NC(C)=C(C(=O)OCCc2ccc(N3CCN(C(c4ccccc4)c4ccccc4)CC3)cc2)C1c1cccc([N+](=O)[O-])c1` (stereo unspecified), the Potency result in test [5] and in test [3] was “inactive” each time. In addition, the Potency in test [2] is 0.55 µM (active).

On to `Cc1nn(-c2ccccc2)c(C)c1/C=N/N1CCN(Cc2ccccc2)CC1`, for which, in test [6], the compound was classed as inactive.

`C[C@@H](O[C@H]1OCCN(Cc2n[nH]c(=O)[nH]2)[C@H]1c1ccc(F)cc1)c1cc(C(F)(F)F)cc(C(F)(F)F)c1`: the Potency in test [2] is 12.1 µM (active).

Take `Cc1ccc(C(=O)C(=O)O)cc1C`: the Potency result in test [2] and in test [3] was “inactive” each time.

Take `OCc1c[nH]c2ccccc12`: the values for the Potency in test [5], in test [2] and in test [3] were 25.2 µM (active), 7.31 µM (active) and 24.3 µM (active), respectively.

Regarding `O=[N+]([O-])c1ccc(-c2nc(-c3ccc(F)cc3)c(-c3ccncc3)[nH]2)cc1`, in test [6], the call was inactive. In addition, the Potency result in test [3] was “inactive and 18.4 µM (active)”.
